Experimental data reported in PubChem BioAssay AID1490 (National Center for Advancing Translational Sciences (NCATS), 2009).
Out of some 310,000 compounds screened, about 11,000 (3.5%) were called active. Roughly 4% stayed inconclusive and do not appear here. This excerpt belongs to a sample that is enriched for actives. Unmarked numbers belong to inactive results. The call rests on the fitted dose curve; in most records, active means well fitted inhibition curve with a large enough effect; inconclusive means small, poorly fitted or top-dose-only effect, or another doubt; inactive means no such curve, though single readings can be large or run the other way.

Target: 4'-phosphopantetheinyl transferase ffp (Bacillus subtilis) (UniProt Q9F4F7)
Experiment: qHTS Assay for Inhibitors of Bacillus subtilis Sfp phosphopantetheinyl transferase (PPTase);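 further: the enzyme is Sfp with the accession as filed and its product quenches rhodamine fluorescence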;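 on largest response in the series, negative = inhibition: 0% = enzyme reaction without inhibitor and -100% = no enzyme wells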
Conditions: Biochemical Sfp PPTase activity
Outline: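 Compounds were incubated with enzyme (final 15 nM) for 15 min at room temperature before substrate addition started the reaction. Fluorescence at 525 nm excitation, 598 nm emission was recorded immediately and after 30 minutes.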
Potency means the concentration at half of the fitted maximal effect.

| Compound | largest response in the series, negative = inhibition [%] | Potency |
| --- | --- | --- |
| Cc1ccc(CCN2CC(C(=O)NCCc3ccccc3)CC2=O)cc1 (configuration not stated) | 20.9 | – |
| CC(OC(=O)c1ccc2noc(-c3ccccc3)c2c1)C(N)=O (configuration not stated) | 9.21 | – |
| O=C(Nc1ccc(S(=O)(=O)NCC2CCCO2)cc1)c1ccc(F)cc1 (configuration not stated) | 10.5 | – |
| CCOc1ccc(C(=O)Nc2c3c(nn2-c2ccccc2)CS(=O)(=O)C3)cc1 | 11.5 | – |
| CCC1OC(c2ccc([N+](=O)[O-])cc2)=Nc2ccccc21 (configuration not stated) | -5.21 | – |
| O=C(NC(=S)NC1CCS(=O)(=O)C1)c1cccc([N+](=O)[O-])c1 (configuration not stated) | -2.6 | – |
| CC(C)(C)C(=O)/C(C#N)=C/c1ccc(O)cc1 | 8.9 | – |
| CCCOc1ccc(C2=CSC3=NCCN23)cc1Cl | 16 | – |
| c1ccc(COc2ccccc2CNCc2cccnc2)cc1 | – | 56.2 µM (active) |
| CCN(CC)S(=O)(=O)c1cc([N+](=O)[O-])ccc1NNC(=O)Nc1ccccc1 | – | 56.2 µM (active) |
| Cc1ncn(C23CC4CC(CC(O)(C4)C2)C3)n1 | 17.6 | – |
| S=C(c1ccc(-c2ccccc2)o1)N1CCCCC1 | – | 8.91 µM (active) |
| CC1Cc2cc(/C(O)=C3\C(=O)C(=O)N(Cc4cccnc4)C3c3ccccc3F)ccc2O1 (configuration not stated) | 11.3 | – |
| O=C(NCCNc1ccc([N+](=O)[O-])cc1Cl)c1ccccc1F | 13.9 | – |
| C=CCNc1nnc(C)c2ccccc12 | 4.78 | – |
| CCCCN1C(=O)C(C)=C(C)C1OCCc1ccc(OC)c(OC)c1 (configuration not stated) | 14 | – |
| COC(=O)c1cc(S(=O)(=O)NCC2CCN(Cc3ccc(Cl)cc3)CC2)cn1C | 11.4 | – |
| O=C(NC(=S)Nc1ccc2oc(=O)ccc2c1)c1ccc(-c2cccc(Cl)c2Cl)o1 | – | 79.4 µM (active) |
| S=C(Nc1cccc(Cl)c1)Nc1ccc2c(c1)OCCO2 | -5.75 | – |
| CC1=C(C(=O)Nc2ccccc2)C(c2cccs2)C(C#N)=C(SCC#N)N1 (configuration not stated) | – | 39.8 µM (active) |
| CCOC(=O)CC1(NC(=O)c2cc(COc3cncc(Cl)c3)on2)CCCCC1 | -1.1 | – |
| O=C(Nc1ccccc1)O/N=C1\CCCCC1c1ccc([N+](=O)[O-])cc1[N+](=O)[O-] (configuration not stated) | -6.23 | – |
| CCC(C)(C)NC(=O)C(c1ccc(OC)cc1)N(C(=O)CCC(=O)Nc1cc(C)on1)c1ccc(OC)cc1OC (configuration not stated) | 11.3 | – |
| COc1ccccc1-n1c(-c2cc(-c3ccco3)[nH]n2)n[nH]c1=S | – | 50.1 µM (active) |

| Compound | largest response in the series, negative = inhibition [%] | Potency |
| --- | --- | --- |
| CCCn1c(SCC(=O)N2CCc3ccccc32)nnc1-c1ccncc1 | 15.4 | – |
| CC(C)c1ccc(N2CCN(C(=O)c3ccccc3NC(=O)/C=C(\C(=O)O)c3ccccc3)CC2)cc1 | – | 56.2 µM (active) |
| c1nc(COc2nsnc2N2CCOCC2)cs1 | 0.0907 | – |
| CC(C)N1CCc2c(sc(NC(=O)Cc3ccccc3)c2C#N)C1 | 11.3 | – |
| OC(COc1ccc2ccccc2c1)CN1CCOCC1 (configuration not stated) | 11.8 | – |
| COc1cc(CN2CC(C)CC(C)C2)cc([N+](=O)[O-])c1O (configuration not stated) | -8.11 | – |
| Cc1n[nH]c(=O)nc1N/N=C/c1cccs1 | 4.06 | – |
| C/C(=C\c1ccccc1)C1NC(=O)c2c(sc3c2CCCC3)N1 (configuration not stated) | -9.45 | – |
| CSc1nc2ccc(S(=O)(=O)N3CCc4ccccc43)cc2s1 | 7.95 | – |
| Cc1cc(-c2cccs2)nc(-n2cccc2)n1 | 1.03 | – |
| COc1ccccc1NC(=O)CSc1nnc(C)n1CC1CCCO1 (configuration not stated) | 14.7 | – |
| CCCCC(CC)CNC(=O)C(=O)C1C(=O)Nc2ccccc21 (configuration not stated) | 22 | – |
| Cc1ccccc1NC(=O)CN1C(=O)N/C(=C\c2cccn2-c2cccc(C(=O)O)c2)C1=O | – | 20 µM (active) |
| Cc1ccc2c(c1)N(S(=O)(=O)c1cc(-c3cc(C)no3)ccc1C)CCO2 | -4.57 | – |
| O=C(NCCc1ccccc1)c1ccc2c(c1)N(Cc1ccccc1)CCS2 | 5.03 | – |
| Cc1cc(Nc2ccccc2)n(C(=O)c2ccc(N)cc2)n1 | -8.73 | – |
| O=C(Nc1cccc([N+](=O)[O-])c1)Nn1cnnc1 | 16.6 | – |
| COCCn1c(SCC(=O)N2CCCCCC2)nc2c(c1=O)SCC2 | 4.45 | – |
| COc1cccc(-n2c(=S)sc3c(=O)n(-c4ccccc4OC)c(SCC4OCCO4)nc32)c1 | -1.29 | – |
| COc1ccccc1-c1nnc(SCC(=O)Nc2ccccc2)o1 | 1.67 | – |
| COc1ccc(CCNC(=O)NS(=O)(=O)c2ccc(C)cc2)cc1OC | 17.5 | – |
| Cc1ccc(NC(=O)O[C@@H]2C(=O)c3cc(Br)ccc3O[C@H]2c2ccc3c(c2)OCO3)cc1Br | -5.42 | – |
| Oc1ccc(C2Nc3cccc4cccc(c34)N2)cc1 | – | 35.5 µM (active) |
